# Rows were chosen to be rich in hits. Some 21% of all compounds tested hit in one or more screens of this group.
# Shiga inhibitor – A qHTS for Small Molecule Inhibitors of Shiga Toxin; 290,000 tested, 9.2% active; Vero cells, Shiga toxin protein synthesis inhibition reporter; inhibition, % at 38.7 µM; in the data active means inhibition mostly above about 28%, no sharp cut-off; inactive means mostly below about 43%; further: 0% is about no effect
# Pf growth 96h – Primary qHTS for delayed death inhibitors of the malarial parasite plastid, 96 hour incubation | Potency, µM (series often up to 28.7 µM), inactives show top-dose activity change, negative = inhibition, actives largely listed as inhibitors | AID 504834, 2011 | 320,000 tested, 6.9% active | P. falciparum luciferase reporter growth, 96 h; further: potency means the concentration at half of the fitted maximal effect; on the % scale 0 is the no-effect control and ±100 the full control effect
#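 Compounds incubated with erythrocytes infected by luciferase-expressing P. falciparum (2% hematocrit, 0.05% parasitemia final) for 96 hours, 37 C in 5% CO2. Growth inhibition scored as decreased luciferase luminescence.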
# FBPA Giardia inh – qHTS Assay for Inhibitors of Fructose-1,6-bisphosphate Aldolase from Giardia Lamblia; A8B2U2; purified Giardia FBPA; Potency, µM (highest dose often 59.6 µM), for inactives: at the highest dose activity, negative = inhibition, actives largely listed as inhibitors; 290,000 tested, 0.71% active; AID 2451, 2010; further: potency means the concentration at half of the fitted maximal effect; on the % scale 0 is the no-effect control and ±100 the full control effect; nearly all actives have a fitted effect of over 55% in size
# Target sequence (A8B2U2 whole entry, looked up): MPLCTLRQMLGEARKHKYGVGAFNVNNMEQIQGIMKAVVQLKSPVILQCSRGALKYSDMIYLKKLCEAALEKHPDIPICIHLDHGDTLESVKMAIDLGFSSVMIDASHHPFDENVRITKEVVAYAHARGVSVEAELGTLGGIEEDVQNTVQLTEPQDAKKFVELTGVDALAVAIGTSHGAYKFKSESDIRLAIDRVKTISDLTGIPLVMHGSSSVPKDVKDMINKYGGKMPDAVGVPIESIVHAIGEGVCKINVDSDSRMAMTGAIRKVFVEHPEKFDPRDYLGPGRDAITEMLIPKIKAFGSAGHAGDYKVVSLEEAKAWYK
#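 Giardia FBPA (40 nM reagent) was preincubated 10 min at RT with compound (up to 57.5 uM final), then substrate plus GAPDH/TPI/NAD/arsenate coupling system with diaphorase/resazurin was added; resorufin fluorescence (525/598 nm) was read after 20 min.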
# NS1 inh – qHTS Assay for Inhibitors of Influenza NS1 Protein Function. 270,000 tested, 0.4% active. Potency, µM (titrated, usually from 46.1 µM), inactives show top-dose activity, positive = more growth; calls by dose curve; further: potency means the concentration at half of the fitted maximal effect; actives are rising curves; nearly all actives have a fitted effect of over 50% in size
#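 OD600 was taken as the measure of yeast growth restored by compound in an NS1-expressing S. cerevisiae strain. Cells had been washed out of glucose medium and diluted 1:100 into galactose -URA medium, pH 6.0.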
# Pf growth 48h – Primary qHTS for delayed death inhibitors of the malarial parasite plastid, 48 hour incubation. P. falciparum luciferase growth in erythrocytes, 48 h. Potency, µM (top dose mostly 28.7 µM), inactives show at the highest dose activity change, negative = inhibition, most hits filed as inhibitors. 310,000 tested, 5.9% active. AID 504832, 2011; further: potency means the concentration at half of the fitted maximal effect; on the % scale 0 is the no-effect control and ±100 the full control effect
#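 Luminescence readout; reporter = integrated firefly luciferase in P. falciparum. RBC culture at 2% hematocrit, 0.1% parasitemia final, 37 C/5% CO2; decreased signal taken as growth inhibition.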
# CHX counter – Cycloheximide Counterscreen for Small Molecule Inhibitors of Shiga Toxin; max response, %; cell reporter, cycloheximide protein synthesis inhibition counterscreen; 300,000 tested, 12% active; in the data active means max response mostly above about 13%, no sharp cut-off; inactive means mostly below about 14%; further: read at 38.3 µM for the half of the compounds with a filed dose; 0% is about no effect
# An asterisk follows results filed as active; ? = inconclusive; . = no result shown. Unless noted, the call rests on the fitted dose curve; in most records, active means well fitted curve in the direction sought with a large enough effect; inconclusive means small, poorly fitted or top-dose-only effect, or another doubt; inactive means no such curve, though single readings can be large; an effect the other way counts as inactive or inconclusive.
SMILES,Shiga inhibitor,Pf growth 96h,FBPA Giardia inh,NS1 inh,Pf growth 48h,CHX counter
Cn1c(SCC(=O)N2CCCc3ccccc32)nnc1-c1c[nH]c2ccccc12,-11.6,-11.6%,1.9%,-37.1%,13.1µM*,-2.1
C=CCn1c(C2CC2)n[nH]c1=S,-5.1,15.6%,?,.,-3.1%,2.4
O=C(NCc1ccccc1)[C@]1(C(F)(F)F)C[C@H](CCCO)CCCO1,2.0,.,0.9%,.,.,-0.9
COc1ccc(Br)c(C(=O)Nn2c(C)nc3ccccc3c2=O)c1,-2.3,40.0%,8.4%,-82.7%,1.0%,-4.3
Cc1ccc(S(=O)(=O)N2CCC(C(=O)NNC(=O)c3cccnc3)CC2)cc1,-9.0,?,1.0%,-4.5%,42.4%,-3.2
O=C(N=C1SC2CS(=O)(=O)CC2N1c1ccc(F)cc1)C1CC1 (stereo not drawn),-4.4,20.4%,6.7%,16.9%,-4.3%,-6.6
CCn1c(SCC(=O)N2CCCc3ccccc32)nnc1-c1c[nH]c2ccccc12,-12.1,7.4%,-0.1%,-37.0%,?,-4.2
CN1CCN(S(=O)(=O)Cc2ccc(Cl)cc2)CC1,-5.6,?,0.0%,3.1%,?,0.5
CCOc1ccc(NC(=O)C(CC)n2nc(C)c3c(C)n(-c4ccccc4)nc3c2=O)cc1 (stereo not drawn),-4.7,13.1µM*,.,13.0%,?,-8.8
Cc1c(/C=N/NC(=O)c2cc(C(C)(C)C)[nH]n2)c2ccccc2n1C,-3.1,?,3.4%,-1.8%,?,-3.4
COc1ccccc1N1C(=NC(=O)CCc2ccccc2)SC2CS(=O)(=O)CC21 (stereo not drawn),-1.9,-0.8%,-13.6%,3.3%,4.3%,-2.0
Cc1cc(/C=C2\SC(=Nc3ccc(F)cc3)NC2=O)c(C)n1-c1ccc(S(N)(=O)=O)cc1,-24.8,.,-5.3%,?,13.1µM*,-3.0
Cc1ccc(-n2c(SCC(=O)NCc3ccco3)nc3sc(C)c(C)c3c2=O)cc1,18.2,.,-2.4%,?,-1.6%,11.2
Cc1cc(-c2ccccc2)cc(-c2ccccc2)[n+]1CCc1ccccc1,.,0.522µM*,.,.,0.465µM*,.
O=C(c1cc(-c2ccc(Br)cc2)on1)N1CCOCC1,59.2*,99.9%,-13.1%,13.8%,185.2%,20.9*
COc1cccc(CN(C)C(=O)/C=C/c2ccc(S(=O)(=O)N3CCCCCC3)cc2)c1,-21.7,11.7µM*,.,?,11.7µM*,-1.4
Cc1ccc(-n2c(SCC(=O)NCc3ccco3)nc3nc4c(cc3c2=O)COC(C)(C)C4)cc1,13.8,-10.7%,0.6%,14.1%,9.28µM*,5.4
CCOc1ccccc1NC(=O)CSC1=C(C#N)C(c2ccco2)C(C(=O)Nc2nc3ccccc3s2)=C(C)N1 (stereo not drawn),-11.7,?,-1.2%,13.9%,9.28µM*,-6.7
Cc1ccc2c(c1)-c1c(ssc1=S)C(C)(C)N2C(=O)c1ccco1,-1.8,-5.6%,1.8%,10.6%,0.928µM*,-2.3
O=C(CSc1ccccc1)N1CCN(S(=O)(=O)c2ccccc2)CC1,-4.3,-10.3%,.,3.0%,?,-1.5
COC(=O)C1=C(CS(=O)(=O)c2ccccc2)NC(=O)NC1c1ccc(OC)c(OC)c1 (stereo not drawn),-7.2,?,-6.3%,-2.9%,15.4%,-5.7
COC(=O)C1=C(c2ccc(-c3ccccc3)c(F)c2)C[C@@H]2CC[C@H]1N2C(=O)NCc1cccc2ccccc12,.,1.04µM*,.,.,1.17µM*,.
CCc1ccc(OCC(=O)NNC(=O)c2cc(S(=O)(=O)N(C)C)ccc2N2CCCC2)cc1,.,-9.2%,.,.,-3.6%,.
Cc1ccc(NC(=O)[C@H](C)NC(=O)C2CCN(C(=O)[C@@H](NC(=O)OC(C)(C)C)C(C)C)CC2)cc1,-6.2,-28.7%,7.9%,-2.2%,-21.6%,-2.6
Cc1cccc(C(C)n2nnc3ccccc32)c1O (stereo not drawn),.,10.4µM*,.,.,14.7µM*,.
O=C(COc1ccc(Br)cc1Br)NC(=S)Nc1cccc(CO)c1,86.6*,198.7%,-7.6%,-4.8%,184.2%,97.4*

# Screening results as filed in PubChem.
